For some of these results: Entries with a potency or affinity are not part of this list.
Tests used:
[1] = target: Protein translocase subunit SecA (Escherichia coli (strain K12)) (UniProt P10408); assay: Assay to Identify E. coli SecA ATPase Inhibitors; assay type: functional; design: scale not given: direction of the effect not stated beside the values; details: 30 µM
[2] = target: T1, Ubiquitin-activating enzyme e1, putative (Leishmania donovani (strain BPK282A1)) (UniProt E9BSI1); assay: Leishmania donovani Ubiquitin Activating Enzyme (LdE1); assay type: functional; design: scale not given: direction of the effect not stated beside the values; details: 30 µM
T1 sequence (whole entry): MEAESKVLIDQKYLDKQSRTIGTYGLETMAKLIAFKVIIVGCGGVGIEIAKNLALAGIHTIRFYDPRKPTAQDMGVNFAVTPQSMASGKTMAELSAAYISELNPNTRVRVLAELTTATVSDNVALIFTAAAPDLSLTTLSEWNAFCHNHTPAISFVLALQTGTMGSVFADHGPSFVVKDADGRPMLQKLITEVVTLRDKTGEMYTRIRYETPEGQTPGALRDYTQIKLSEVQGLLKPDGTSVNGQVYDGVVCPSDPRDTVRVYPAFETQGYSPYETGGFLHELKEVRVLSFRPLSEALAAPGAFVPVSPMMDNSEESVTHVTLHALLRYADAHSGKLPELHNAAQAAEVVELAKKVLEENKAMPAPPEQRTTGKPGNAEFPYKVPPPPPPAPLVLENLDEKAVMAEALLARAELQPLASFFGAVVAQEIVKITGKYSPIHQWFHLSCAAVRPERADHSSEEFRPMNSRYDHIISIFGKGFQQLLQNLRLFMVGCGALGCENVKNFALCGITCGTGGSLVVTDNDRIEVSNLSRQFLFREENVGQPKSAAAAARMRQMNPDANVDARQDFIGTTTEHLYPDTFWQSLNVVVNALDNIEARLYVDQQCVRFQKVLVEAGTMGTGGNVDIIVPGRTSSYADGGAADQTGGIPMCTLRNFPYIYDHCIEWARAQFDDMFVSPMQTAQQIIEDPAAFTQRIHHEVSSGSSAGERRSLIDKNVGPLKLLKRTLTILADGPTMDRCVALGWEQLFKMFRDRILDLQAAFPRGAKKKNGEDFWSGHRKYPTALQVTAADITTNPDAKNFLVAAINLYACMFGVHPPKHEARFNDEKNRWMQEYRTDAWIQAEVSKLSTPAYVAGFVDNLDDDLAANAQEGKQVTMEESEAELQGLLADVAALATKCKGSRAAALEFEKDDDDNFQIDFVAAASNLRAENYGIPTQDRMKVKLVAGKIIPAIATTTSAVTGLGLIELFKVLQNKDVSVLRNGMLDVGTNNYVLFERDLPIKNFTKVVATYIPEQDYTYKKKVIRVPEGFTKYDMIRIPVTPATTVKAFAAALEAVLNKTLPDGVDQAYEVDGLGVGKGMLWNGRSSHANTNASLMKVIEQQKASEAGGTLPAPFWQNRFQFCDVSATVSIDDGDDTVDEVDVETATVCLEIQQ

[3] = target: AMP-activated protein kinase, AMPK (Homo sapiens) (UniProt P54646+O43741+P54619+Q9UGJ0+Q9Y478+Q13131+Q9UGI9); assay: AMP-dependent Kinase enzyme assay. An in vitro enzyme assay that detects ADP turnover that is directly proportional to AMPK activity. This uses naive AMPK that is activated during the assay with MK-8722; assay type: functional; design: scale not given: direction of the effect not stated beside the values; details: 30 µM
[4] = target: Sialic acid-binding Ig-like lectin 9 (Homo sapiens) (UniProt Q9Y336); assay: Hs-Siglec9 ALPHAscreen SOP 20170721; design: scale not given: direction of the effect not stated beside the values; details: 10 µM
Trypanosoma cruzi = assay: Trypanosoma cruzi phosphomannomutase and mannose-1-phosphate guanylyltransferase assay; assay type: functional; design: scale not given: direction of the effect not stated beside the values; details: 10 µM
[5] = target: T2, Arginase-2, mitochondrial (Homo sapiens) (UniProt P78540); assay: in vitro enzyme assay to detect the production of urea directly proportional to the activity of Arginase II; assay type: functional; design: scale not given: in the data most compounds retested in dose-response had high values
T2 sequence (whole entry): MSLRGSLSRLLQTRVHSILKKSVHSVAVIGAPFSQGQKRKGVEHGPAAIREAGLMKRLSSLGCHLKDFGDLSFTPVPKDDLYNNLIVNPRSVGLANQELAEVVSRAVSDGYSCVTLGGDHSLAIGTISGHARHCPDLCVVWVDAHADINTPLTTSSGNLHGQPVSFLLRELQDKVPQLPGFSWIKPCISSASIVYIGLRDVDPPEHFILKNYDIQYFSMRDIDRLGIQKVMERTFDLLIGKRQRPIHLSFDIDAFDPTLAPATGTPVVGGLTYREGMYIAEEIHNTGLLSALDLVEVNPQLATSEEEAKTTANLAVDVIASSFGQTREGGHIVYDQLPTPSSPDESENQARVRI

[6] = target: T3, Proteasome subunit beta (Trypanosoma cruzi) (UniProt O96673); assay: Trypanosoma cruzi proteasome chymotrypsin-like activity (TcProtChymo) assay.; assay type: functional; design: scale not given: in the data most compounds retested in dose-response had high values; details: 9.37 µM
T3 sequence (whole entry): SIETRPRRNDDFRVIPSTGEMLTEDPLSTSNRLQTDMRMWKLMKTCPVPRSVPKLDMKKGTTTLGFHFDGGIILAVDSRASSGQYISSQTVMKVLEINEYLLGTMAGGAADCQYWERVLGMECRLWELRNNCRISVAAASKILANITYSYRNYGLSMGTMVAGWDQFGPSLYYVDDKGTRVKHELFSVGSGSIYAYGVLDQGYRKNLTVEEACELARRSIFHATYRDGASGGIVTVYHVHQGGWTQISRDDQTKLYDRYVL

Homo sapiens = species on record: Homo sapiens; assay: To identify inhibition of the IFN signalling (Jak-Stat) pathway via expression of an eGFP reporter gene under the control of an IFN-stimulated response element (ISRE) containing MxA promoter.; assay type: functional; design: scale not given: direction of the effect not stated beside the values; details: 30 µM
[7] = target: T4, Tyrosyl-tRNA synthetase, putative (Trypanosoma cruzi (strain CL Brener)) (UniProt Q4DSP6); assay: Trypanosoma cruzi tyrosyl tRNA synthetase (TcYRS) _High Tyrosine SOP; assay type: functional; design: scale not given: in the data most compounds retested in dose-response had high values; details: 30 µM
T4 sequence (whole entry): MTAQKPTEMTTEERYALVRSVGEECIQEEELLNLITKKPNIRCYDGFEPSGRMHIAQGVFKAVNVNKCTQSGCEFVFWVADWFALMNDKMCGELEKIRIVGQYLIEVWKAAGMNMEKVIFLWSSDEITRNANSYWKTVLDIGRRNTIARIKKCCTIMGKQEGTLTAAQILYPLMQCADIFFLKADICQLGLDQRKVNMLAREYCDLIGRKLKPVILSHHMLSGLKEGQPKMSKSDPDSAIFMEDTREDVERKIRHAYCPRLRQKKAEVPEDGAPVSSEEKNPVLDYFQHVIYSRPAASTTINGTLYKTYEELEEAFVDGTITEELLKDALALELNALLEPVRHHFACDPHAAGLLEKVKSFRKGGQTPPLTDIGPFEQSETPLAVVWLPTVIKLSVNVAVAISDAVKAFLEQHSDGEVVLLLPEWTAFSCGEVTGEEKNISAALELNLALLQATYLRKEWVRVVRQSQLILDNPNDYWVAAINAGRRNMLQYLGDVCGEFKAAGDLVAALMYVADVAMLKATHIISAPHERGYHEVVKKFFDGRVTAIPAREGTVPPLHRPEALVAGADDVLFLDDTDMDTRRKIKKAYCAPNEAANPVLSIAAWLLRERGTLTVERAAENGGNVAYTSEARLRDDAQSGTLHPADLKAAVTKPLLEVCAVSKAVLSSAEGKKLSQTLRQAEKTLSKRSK

[8] = target: T4, Tyrosyl-tRNA synthetase, putative (Trypanosoma cruzi (strain CL Brener)); assay: Trypanosoma cruzi tyrosyl tRNA synthetase (TcYRS) SOP; assay type: functional; design: scale not given: direction of the effect not stated beside the values; details: 30 µM
[9] = target: Chromo domain-containing protein 1 (Saccharomyces cerevisiae (strain ATCC 204508 / S288c) (Baker's yeast)) (UniProt P32657); assay: ScCHD-1 Enzyme Inhibition Assay; assay type: functional; design: scale not given: in the data most compounds retested in dose-response had high values; details: 30 µM
[10] = target: T5, Methionyl-tRNA synthetase, putative (Leishmania donovani (strain BPK282A1)) (UniProt E9BF75); assay: Leishmania donovani Methionine tRNA synthetase (LdMetRS):v7. Dose response assay; assay type: functional; design: conc 80 nM, time 150 minutes
T5 sequence (whole entry): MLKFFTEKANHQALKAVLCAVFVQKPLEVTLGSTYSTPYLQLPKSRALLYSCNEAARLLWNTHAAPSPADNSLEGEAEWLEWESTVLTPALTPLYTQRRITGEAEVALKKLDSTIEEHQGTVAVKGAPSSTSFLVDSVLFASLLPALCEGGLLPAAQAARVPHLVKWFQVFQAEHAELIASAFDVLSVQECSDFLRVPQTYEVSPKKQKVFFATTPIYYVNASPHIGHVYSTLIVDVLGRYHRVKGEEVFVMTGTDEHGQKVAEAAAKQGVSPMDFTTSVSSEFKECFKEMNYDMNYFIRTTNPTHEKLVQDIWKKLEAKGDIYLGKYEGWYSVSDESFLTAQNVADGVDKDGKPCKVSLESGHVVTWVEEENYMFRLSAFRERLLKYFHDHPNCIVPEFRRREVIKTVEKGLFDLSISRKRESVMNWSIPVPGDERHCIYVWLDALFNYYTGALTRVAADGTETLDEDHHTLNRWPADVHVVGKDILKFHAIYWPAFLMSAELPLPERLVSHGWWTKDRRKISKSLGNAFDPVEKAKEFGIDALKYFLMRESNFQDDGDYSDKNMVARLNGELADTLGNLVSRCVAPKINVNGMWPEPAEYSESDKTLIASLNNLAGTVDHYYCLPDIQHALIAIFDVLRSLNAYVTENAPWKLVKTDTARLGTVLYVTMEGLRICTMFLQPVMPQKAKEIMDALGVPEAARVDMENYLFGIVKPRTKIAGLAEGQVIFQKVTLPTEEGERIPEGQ

Chromo domain-containing protein 1 (Saccharomyces cerevisiae (strain ATCC 204508 / S288c) (Baker's yeast)), sequence (P32657 whole entry, the tested form may be a part): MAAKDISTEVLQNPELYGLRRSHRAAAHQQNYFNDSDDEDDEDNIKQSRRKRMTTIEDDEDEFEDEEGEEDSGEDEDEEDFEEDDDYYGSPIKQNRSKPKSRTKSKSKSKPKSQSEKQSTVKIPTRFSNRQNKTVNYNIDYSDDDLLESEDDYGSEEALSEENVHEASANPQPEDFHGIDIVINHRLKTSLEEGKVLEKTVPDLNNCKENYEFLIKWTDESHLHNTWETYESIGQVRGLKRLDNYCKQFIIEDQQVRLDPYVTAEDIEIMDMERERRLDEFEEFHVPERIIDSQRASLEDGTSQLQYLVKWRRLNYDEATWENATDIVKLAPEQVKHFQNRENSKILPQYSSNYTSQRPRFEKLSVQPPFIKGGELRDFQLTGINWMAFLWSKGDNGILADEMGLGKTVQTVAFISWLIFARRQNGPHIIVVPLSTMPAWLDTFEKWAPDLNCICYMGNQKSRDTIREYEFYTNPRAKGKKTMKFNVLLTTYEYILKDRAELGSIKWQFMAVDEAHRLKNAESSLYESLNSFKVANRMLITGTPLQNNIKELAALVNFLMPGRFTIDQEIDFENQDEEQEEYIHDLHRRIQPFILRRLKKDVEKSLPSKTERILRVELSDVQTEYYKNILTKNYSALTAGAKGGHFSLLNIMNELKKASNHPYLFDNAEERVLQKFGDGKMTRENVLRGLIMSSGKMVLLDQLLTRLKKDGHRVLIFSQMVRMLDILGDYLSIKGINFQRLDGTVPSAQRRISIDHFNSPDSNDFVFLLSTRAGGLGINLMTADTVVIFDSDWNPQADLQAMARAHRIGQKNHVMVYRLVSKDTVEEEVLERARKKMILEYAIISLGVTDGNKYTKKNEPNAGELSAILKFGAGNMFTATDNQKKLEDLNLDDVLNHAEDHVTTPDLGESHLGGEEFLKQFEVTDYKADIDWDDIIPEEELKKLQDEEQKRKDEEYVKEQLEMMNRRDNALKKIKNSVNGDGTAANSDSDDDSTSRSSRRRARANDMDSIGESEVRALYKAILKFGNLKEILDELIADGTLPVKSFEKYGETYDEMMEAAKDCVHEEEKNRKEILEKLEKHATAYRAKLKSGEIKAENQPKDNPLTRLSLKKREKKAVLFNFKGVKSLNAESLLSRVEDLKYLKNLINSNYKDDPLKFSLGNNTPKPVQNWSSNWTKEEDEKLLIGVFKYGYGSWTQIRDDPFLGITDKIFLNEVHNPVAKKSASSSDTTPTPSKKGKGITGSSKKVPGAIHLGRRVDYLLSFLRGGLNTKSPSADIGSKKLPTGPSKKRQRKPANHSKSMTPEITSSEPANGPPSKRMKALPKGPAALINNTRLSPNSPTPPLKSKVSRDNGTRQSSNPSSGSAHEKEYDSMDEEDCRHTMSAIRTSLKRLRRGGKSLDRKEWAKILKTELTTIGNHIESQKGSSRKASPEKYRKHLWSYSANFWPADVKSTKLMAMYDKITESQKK
Protein translocase subunit SecA (Escherichia coli (strain K12)), sequence (P10408 whole entry): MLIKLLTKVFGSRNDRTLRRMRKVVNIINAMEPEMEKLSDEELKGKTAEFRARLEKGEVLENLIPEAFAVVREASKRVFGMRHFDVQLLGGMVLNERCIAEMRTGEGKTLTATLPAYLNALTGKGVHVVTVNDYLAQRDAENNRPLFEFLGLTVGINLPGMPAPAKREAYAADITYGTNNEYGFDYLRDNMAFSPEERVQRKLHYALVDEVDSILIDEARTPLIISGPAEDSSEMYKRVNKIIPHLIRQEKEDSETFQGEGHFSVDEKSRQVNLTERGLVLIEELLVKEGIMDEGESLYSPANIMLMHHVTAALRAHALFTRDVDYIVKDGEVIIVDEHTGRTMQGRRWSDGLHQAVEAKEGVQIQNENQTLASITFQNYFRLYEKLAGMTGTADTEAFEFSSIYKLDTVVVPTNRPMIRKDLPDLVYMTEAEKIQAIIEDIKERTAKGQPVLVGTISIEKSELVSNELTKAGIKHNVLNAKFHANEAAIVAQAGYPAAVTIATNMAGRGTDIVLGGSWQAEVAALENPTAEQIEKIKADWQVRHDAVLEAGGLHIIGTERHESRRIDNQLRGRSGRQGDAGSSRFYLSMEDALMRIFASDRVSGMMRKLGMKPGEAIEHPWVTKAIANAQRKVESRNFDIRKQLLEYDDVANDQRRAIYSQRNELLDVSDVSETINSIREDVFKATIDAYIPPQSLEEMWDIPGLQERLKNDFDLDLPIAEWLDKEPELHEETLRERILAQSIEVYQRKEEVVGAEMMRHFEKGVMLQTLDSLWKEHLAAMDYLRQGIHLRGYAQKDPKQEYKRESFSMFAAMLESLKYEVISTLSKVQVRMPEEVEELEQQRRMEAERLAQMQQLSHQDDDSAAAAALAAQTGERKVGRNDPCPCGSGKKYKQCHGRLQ
Sialic acid-binding Ig-like lectin 9 (Homo sapiens), sequence (Q9Y336 whole entry): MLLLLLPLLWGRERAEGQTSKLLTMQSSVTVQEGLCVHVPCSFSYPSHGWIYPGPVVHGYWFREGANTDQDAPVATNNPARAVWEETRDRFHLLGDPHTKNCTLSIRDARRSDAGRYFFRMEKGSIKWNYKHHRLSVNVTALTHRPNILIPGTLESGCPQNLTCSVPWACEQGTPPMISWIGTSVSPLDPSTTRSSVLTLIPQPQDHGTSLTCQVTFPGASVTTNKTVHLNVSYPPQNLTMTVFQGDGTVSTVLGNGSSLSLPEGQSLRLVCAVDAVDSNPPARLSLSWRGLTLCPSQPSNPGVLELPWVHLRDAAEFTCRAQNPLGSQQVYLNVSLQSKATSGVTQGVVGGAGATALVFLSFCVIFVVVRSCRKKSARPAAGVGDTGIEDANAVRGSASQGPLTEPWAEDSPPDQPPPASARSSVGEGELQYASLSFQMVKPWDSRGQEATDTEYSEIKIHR

In the case of O=C(Cc1ccccn1)N1CCC2(CC1)CC(Oc1ccccn1)CO2 (stereo unspecified), the Percent Effect [1] is reported as -3.31%, the Percent Effect [2] is reported as 10.7% and the Percent Effect [3] is reported as 4.11%. The Percent Effect [4] was 0.184%, the Percent Effect (Trypanosoma cruzi) was -1.18% and the Percent Effect ([5]; 30 µM) was 2.7%. It also gave a Percent Effect ([5]; 33.3 µM) of -5.36%, a Percent Effect [6] of 12.2% and a Percent Effect (Homo sapiens) of 12.5%. For the same compound, the Percent Effect [7] was 7.45%, the Percent Effect [8] was 16.7% and the Percent Effect [9] was -7.71%.
CN(CC1CC1)c1ccc2ccc(C(=O)NCCN3CCOCC3)cn12 showed a PXC50 ([10]; BOTTOM -1.512370452, HILLSLOPE 1.01203919, MAX_EFFECT 54.40140845, TOP 92.97919978) of 4.18, a PXC50 ([10]; BOTTOM -1.802135636, HILLSLOPE 1.091019119, MAX_EFFECT 56.05700713, TOP 88.72898538) of 4.23 and a Percent Effect [1] of 0.0454%. It also gave a Percent Effect [2] of 6.49%, a Percent Effect [4] of -2.21% and a Percent Effect (Trypanosoma cruzi) of 2.06%. The Percent Effect ([5]; 33.3 µM) was 2.28%, the Percent Effect [6] was 0.944% and the Percent Effect (Homo sapiens) was 29.3%. It also gave a Percent Effect [7] of 34.8%, a Percent Effect [8] of 15% and a Percent Effect [9] of -2.15%.
Cc1ccc(CNC(=O)N(Cc2ccccc2F)C2CC2)cn1 showed a Percent Effect [1] of -6.51%, a Percent Effect [2] of 2.67% and a Percent Effect [3] of 0.556%. The Percent Effect [4] was 21.6%, the Percent Effect (Trypanosoma cruzi) was -1.27% and the Percent Effect ([5]; 30 µM) was 13.5%. The Percent Effect ([5]; 33.3 µM) was -2.6%, the Percent Effect [6] was 7.85% and the Percent Effect (Homo sapiens) was 15.6%. For the same compound, the Percent Effect [7] was 6.01%, the Percent Effect [8] was 8.64% and the Percent Effect [9] was -2.37%.
CCC(CO)NC(=O)c1ccc2ccc(N(C)CC3CC3)n2c1 (stereo unspecified) showed a PXC50 ([10]; MAX_EFFECT 27.99295775) of less than 4, a PXC50 ([10]; MAX_EFFECT 39.42992874) of less than 4 and a Percent Effect [1] of 3.49%. For the same compound, the Percent Effect [2] was 3.9%, the Percent Effect [4] was 0.399% and the Percent Effect (Trypanosoma cruzi) was 3.56%. The Percent Effect ([5]; 33.3 µM) was 0.457%, the Percent Effect [6] was 15.2% and the Percent Effect (Homo sapiens) was 8.81%. The Percent Effect [7] was 12.6%, the Percent Effect [8] was 15% and the Percent Effect [9] was -3.69%.
In the case of CC1CCCN(CC(=O)N2CCC(c3ncc4c(n3)CCNC4)CC2)C1 (stereo unspecified), the PXC50 ([10]; MAX_EFFECT 4.401408451) is reported as less than 4, the PXC50 ([10]; MAX_EFFECT 5.700712589) is reported as less than 4 and the Percent Effect [1] is reported as -3.77%. It also gave a Percent Effect [2] of 2.67%, a Percent Effect [3] of 14.5% and a Percent Effect [4] of -3.5%. It also gave a Percent Effect (Trypanosoma cruzi) of 0.394%, a Percent Effect ([5]; 33.3 µM) of -0.699% and a Percent Effect [6] of 5.02%. It also gave a Percent Effect (Homo sapiens) of 3.99%, a Percent Effect [7] of -1.06% and a Percent Effect [8] of -3.85%. The Percent Effect [9] was 2.27%.

Source: ChEMBL document CHEMBL3988442, “University of Dundee, Small-Polar-MMV Screening Library” (2021)
